From PubChem BioAssay
DT40 TDP1 CPT: qHTS for Inhibitors of human tyrosyl-DNA phosphodiesterase 1 (TDP1): qHTS in cells in presence of CPT; actives 12% (n = 420,000); Potency, µM (titrated, usually from 46.2 µM), usual class: inhibitors; chicken DT40 Tdp1-/-;hTDP1 cells + 20 nM CPT, ATP luminescence, 48 h; AID 686979, 2013; note: nearly all actives have a fitted effect of over 55% in size
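Chicken DT40 Tdp1-/- cells stably complemented with human TDP1 were seeded at 400 cells/well in medium containing 20 nM camptothecin, exposed to pin-transferred compounds, and grown at 37 °C for at least 48 hr. Viability was read as ATP luminescence.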
VDR inh: Inhibitors of the vitamin D receptor (VDR): qHTS; Vitamin D3 receptor (Homo sapiens), P11473; VDR-SRC2-3 peptide fluorescence polarization, 2 h; Potency, µM, actives largely listed as inhibitors; actives 0.93% (n = 400,000); AID 504847, 2011
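Fluorescence polarization assay of small-molecule disruption of VDR binding to coregulator peptide SRC2-3. Compounds and controls pin-transferred, then read after 2 h incubation at ambient room temperature.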
TDP1 inh: qHTS Assay for Inhibitors of Tyrosyl-DNA Phosphodiesterase (TDP1) | Tyrosyl-DNA phosphodiesterase 1 (Homo sapiens), Q9NUW8 | recombinant TDP1, AlphaScreen DNA substrate cleavage | Potency, µM (highest dose often 130 µM), most hits filed as inhibitors | actives 0.28% (n = 350,000) | AID 485290, 2010; note: nearly all actives have a fitted effect of over 40% in size
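Steps: enzyme plus compound, 15 min RT; add biotin/phosphotyrosine-FITC oligonucleotide (15 nM final), react 5 min; add donor/acceptor beads (10 ug/ml final), 10 min; read AlphaScreen. Tdp1 at 1 nM final.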
GCN5L2 inh: qHTS Assay for Inhibitors of GCN5L2. Potency, µM (top dose mostly 58.9 µM), most hits filed as inhibitors. Histone acetyltransferase KAT2A (Homo sapiens), Q92830. GCN5L2 HAT assay, ThioGlo1 CoA-SH fluorescence. actives 0.21% (n = 390,000)
Target sequence (Q92830 whole entry, looked up): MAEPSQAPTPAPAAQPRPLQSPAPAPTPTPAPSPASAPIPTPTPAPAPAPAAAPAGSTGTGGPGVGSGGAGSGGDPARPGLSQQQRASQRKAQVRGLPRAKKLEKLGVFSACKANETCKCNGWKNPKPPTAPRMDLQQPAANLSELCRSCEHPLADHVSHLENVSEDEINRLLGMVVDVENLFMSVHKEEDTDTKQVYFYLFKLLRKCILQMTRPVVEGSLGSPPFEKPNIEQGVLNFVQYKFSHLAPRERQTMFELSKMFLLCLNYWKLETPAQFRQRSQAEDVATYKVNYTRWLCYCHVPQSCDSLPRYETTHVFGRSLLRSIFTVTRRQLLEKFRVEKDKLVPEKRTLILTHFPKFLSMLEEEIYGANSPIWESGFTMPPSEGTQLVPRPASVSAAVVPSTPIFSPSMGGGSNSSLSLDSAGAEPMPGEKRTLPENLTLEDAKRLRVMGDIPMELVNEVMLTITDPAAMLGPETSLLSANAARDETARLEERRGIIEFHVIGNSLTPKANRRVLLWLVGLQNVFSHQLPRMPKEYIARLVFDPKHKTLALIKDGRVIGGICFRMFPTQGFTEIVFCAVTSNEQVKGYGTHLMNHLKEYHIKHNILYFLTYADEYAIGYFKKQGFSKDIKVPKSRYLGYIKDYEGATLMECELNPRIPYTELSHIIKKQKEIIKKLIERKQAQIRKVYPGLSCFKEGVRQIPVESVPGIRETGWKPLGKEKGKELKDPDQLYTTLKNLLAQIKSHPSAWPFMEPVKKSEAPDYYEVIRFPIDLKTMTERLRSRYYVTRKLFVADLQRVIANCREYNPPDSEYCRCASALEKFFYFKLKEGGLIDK
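ThioGlo1-coupled HAT assay: 20nM GCN5L2, 70uM acetyl-CoA, 75uM H3(1-25) peptide, pH 7.5. Fluorescence read at 340/540nm at start and after 20 min at room temperature.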
DT40 TDP1 no CPT: qHTS for Inhibitors of human tyrosyl-DNA phosphodiesterase 1 (TDP1): qHTS in cells in absence of CPT; actives 15% (n = 420,000); AID 686978, 2013; Potency, µM (top dose mostly 46.2 µM), hits mostly inhibitors; DT40 Tdp1-/- hTDP1 cells, no CPT, ATP luminescence, 48 h; note: nearly all actives have a fitted effect of over 55% in size
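Seeded 400 DT40-hTDP1 cells/well (vehicle DMSO, no 20 nM CPT); pinned compounds; ≥48 hr at 37 °C; CellTiter-Glo luminescence as viability measure.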
PLK1 PBD inh: qHTS for Inhibitors of PLK1-PDB (polo-like kinase 1 - polo-box domain): Primary Screen; Serine/threonine-protein kinase PLK1 (Homo sapiens), P53350; Plk1 PBD binding of FITC phosphopeptide, fluorescence polarization; Potency, µM, usual class: inhibitors; actives 2.8% (n = 360,000); AID 720504, 2013; note: series mostly up to about 57 µM; nearly all actives have a fitted effect of over 65% in size
Large screens that a line does not name were inactive. Shown are actives, neighbours in structure and some others; about 18% of the full set was active somewhere. Calls come from the whole dose curve; as a rule, active = well fitted curve in the direction sought with a large enough effect; inconclusive = small, poorly fitted or top-dose-only effect, or another doubt; inactive = no such curve, though single readings can be large; an effect the other way counts as inactive or inconclusive.

Cc1coc2cc3oc(=O)c(CCC(=O)NCCN4CCOCC4)c(C)c3cc12	DT40 TDP1 CPT inconclusive, DT40 TDP1 no CPT inconclusive (no result: TDP1 inh)
COC(=O)C1(C(=O)OC)C/C=C\C/C=C\c2ccccc2[C@@H]1C[N+](=O)[O-]	none (no result: DT40 TDP1 CPT, GCN5L2 inh, DT40 TDP1 no CPT, PLK1 PBD inh)
CC(C1CC1)N(Cc1ccccc1)C(=S)Nc1cccc(C(F)(F)F)c1 (configuration not stated)	DT40 TDP1 CPT inconclusive, DT40 TDP1 no CPT inconclusive, PLK1 PBD inh 30µM
CCOc1ccccc1NC(=O)CN(c1cc(C)cc(C)c1)S(=O)(=O)c1c(C)nn(C)c1C	DT40 TDP1 CPT 21µM, DT40 TDP1 no CPT 21µM (no result: PLK1 PBD inh)
O=C(N/N=C/C(Br)=C/c1ccccc1)c1cc(-c2ccco2)[nH]n1	DT40 TDP1 CPT 6.51µM, DT40 TDP1 no CPT 8.2µM
CCNC(=O)C1CCCN(C(=O)c2ccc(OC(F)F)cc2)CC1 (configuration not stated)	none (no result: VDR inh, TDP1 inh, GCN5L2 inh)
Cc1cc(C)n(CCCN2CCC(C(=O)Nc3cccc(-c4cccc(F)c4)c3)CC2)n1	DT40 TDP1 CPT inconclusive, DT40 TDP1 no CPT 18µM
COc1cc(S(=O)(=O)N2CCOCC2)ccc1NC(=O)COC(=O)CC12CC3CC(CC(C3)C1)C2	DT40 TDP1 CPT inconclusive, DT40 TDP1 no CPT 18µM
Cc1oc(-c2ccc(Cl)cc2)nc1Cn1c(=O)cc(C)c2c(C)nn(-c3cccc(F)c3)c21	none (no result: PLK1 PBD inh)
CCCn1c(SCC(=O)Nc2ccc(S(=O)(=O)N3CCOCC3)cc2)n[nH]c1=O	none (no result: VDR inh, TDP1 inh, GCN5L2 inh)
Cc1ccc(S(=O)(=O)c2cn(Cc3ccccc3)c3cc(N4CCCC4)c(F)cc3c2=O)cc1	DT40 TDP1 CPT 5.8µM, DT40 TDP1 no CPT 5.8µM (no result: PLK1 PBD inh)
CCCCNC(=O)C(CC)Sc1nc2ccccc2c(=O)n1Cc1ccco1 (configuration not stated)	DT40 TDP1 CPT inconclusive, DT40 TDP1 no CPT inconclusive (no result: PLK1 PBD inh)
O=Cc1cc2ccccc2nc1SCCCF	DT40 TDP1 CPT inconclusive, DT40 TDP1 no CPT 4.6µM
CCC(=O)N1CCc2cc(S(=O)(=O)NCCC(=O)NCc3ccccc3Cl)ccc21	DT40 TDP1 CPT inconclusive, DT40 TDP1 no CPT inconclusive
COc1ccc(OC)c(S(=O)(=O)N2CCC(C(=O)NCc3ccccn3)CC2)c1	none
COCCNC(=O)c1cc(-c2ccccc2C)n(CC2CC(c3cccc([N+](=O)[O-])c3)=NO2)n1 (configuration not stated)	DT40 TDP1 CPT inconclusive, DT40 TDP1 no CPT inconclusive
CCOc1ccc(CCNC(=O)CCc2c(C)nc3c4c(C)cc(C)nc4nn3c2C)cc1	none (no result: PLK1 PBD inh)
CC1CCN(c2c(NCC3CCC(C(=O)N4CCc5ccccc5C4)CC3)c(=O)c2=O)CC1 (configuration not stated)	DT40 TDP1 CPT inconclusive, DT40 TDP1 no CPT inconclusive
CC(C)N1CCc2c(sc(NC(=O)CCS(=O)(=O)c3ccccc3)c2C#N)C1	DT40 TDP1 CPT inconclusive, DT40 TDP1 no CPT 26µM
CCc1nc(SCC(=O)N2CCc3ccccc32)c2oc3ccccc3c2n1	none (no result: TDP1 inh, GCN5L2 inh)
CCn1cc(S(=O)(=O)c2ccc(C)cc2C)c(=O)c2cc(F)c(N3CCCCC3)cc21	DT40 TDP1 CPT inconclusive, DT40 TDP1 no CPT 23µM (no result: PLK1 PBD inh)
Cc1cc2c(s1)c1cnn(Cc3cccc(Cl)c3)c(=O)c1n2C	none (no result: DT40 TDP1 CPT, VDR inh, GCN5L2 inh, DT40 TDP1 no CPT, PLK1 PBD inh)
CCc1c(C)nc(N2CCN(c3ccc(OC)cc3)CC2)[nH]c1=O	DT40 TDP1 CPT inconclusive, DT40 TDP1 no CPT 21µM (no result: TDP1 inh)
CCN1CCc2c(sc(-n3cccc3)c2C(C)NC(=O)Nc2cc(Cl)c(OC)cc2OC)C1 (configuration not stated)	DT40 TDP1 CPT 18.4µM, DT40 TDP1 no CPT 18.4µM (no result: PLK1 PBD inh)
CC(=O)N1CC(=O)N(c2ccccc2)C1=O	none (no result: TDP1 inh)
CCOC(=O)c1c(NC(=O)c2cc3n(n2)C(C(F)(F)F)CC(c2cccs2)N3)sc(C)c1C (configuration not stated)	DT40 TDP1 CPT 5.2µM, DT40 TDP1 no CPT 6.5µM
O=C1NC(c2ccccc2O)Nc2ccccc21 (configuration not stated)	none (no result: TDP1 inh)
Cc1c(NC(=O)c2cc(-c3ccc(F)cc3)on2)c(=O)n(-c2ccccc2)n1C	DT40 TDP1 no CPT inconclusive, PLK1 PBD inh inconclusive
CN1CCc2c(sc3c2C(=O)NC(c2ccc(-c4ccc(Cl)cc4)o2)N3)C1 (configuration not stated)	DT40 TDP1 CPT inconclusive, DT40 TDP1 no CPT inconclusive
CCOC(=O)c1c(N)sc(C(=O)OCCOC)c1C	VDR inh 79µM, DT40 TDP1 no CPT inconclusive, PLK1 PBD inh 9.5µM
C/C(=N\NC(=O)c1ccc(Cl)c(Cl)c1)c1ccc(Br)s1	DT40 TDP1 CPT 1.5µM, DT40 TDP1 no CPT 1.5µM
Fc1ccc(F)c(Nc2c3c(nc4ccc(Cl)cc24)CCC3)c1	DT40 TDP1 CPT 16µM, DT40 TDP1 no CPT inconclusive (no result: PLK1 PBD inh)
CC(=O)N1c2ccc(S(=O)(=O)N3CCC(C(=O)NCc4ccc(Cl)cc4)CC3)cc2CC1C (configuration not stated)	DT40 TDP1 CPT 18µM, VDR inh 25µM, DT40 TDP1 no CPT inconclusive, PLK1 PBD inh 7.5µM
c1cc2c3c(c1)c1c(n3CCNC2)CCCC1	DT40 TDP1 CPT inconclusive, VDR inh inconclusive, DT40 TDP1 no CPT 23.7µM (no result: PLK1 PBD inh)
COc1cc(/C=C/C(=O)OCC(=O)N2CCCCCC2)cc(OC)c1OC	DT40 TDP1 no CPT inconclusive (no result: VDR inh, TDP1 inh, GCN5L2 inh)
O=C(CSc1nc2c(c(=O)[nH]1)CN(Cc1ccc(F)cc1)CC2)Nc1ccc(F)cc1	DT40 TDP1 CPT 20.6µM, DT40 TDP1 no CPT 16.4µM
CN1CCN(NC(=O)c2ccc(Br)s2)CC1	DT40 TDP1 CPT inconclusive, VDR inh inconclusive, PLK1 PBD inh 30µM
COc1ccc(CNC(=O)c2cc3sccc3n2Cc2ccc(C)cc2)cc1	none (no result: PLK1 PBD inh)
COC(=O)c1cc(C(=O)N2CCN(c3cccc(Cl)c3)CC2)cc([N+](=O)[O-])c1	DT40 TDP1 CPT 0.651µM, DT40 TDP1 no CPT 0.92µM
CC1CCCCN1C(=O)CSc1nc(-c2ccccc2)cn1N (configuration not stated)	VDR inh inconclusive, PLK1 PBD inh 23.8µM
